Values joined by “and” are separate entries in the source; they are usually repeats but may differ in a detail not shown here. Equal entries are not always repeated. The campaign covered roughly 5,500 compounds. About 2,000 (36%) were called active. Not shown: some 18% with an inconclusive outcome. Rule as the data show it: active = normalized growth mostly below about 0.91 (no sharp cut-off); inconclusive = no clear call, values can overlap the other calls; inactive = mostly above about 0.92. The list shows a part of the results.
Test: chemical genetic growth profiling, strain panel (AID 1159580);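 also: tested at 20 µM; growth read once vehicle control cultures reached saturation at 30 °C; 1 = growth at the plate median or of vehicle wells; lower values mean less growth of the strain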
Conditions: S. cerevisiae deletion strains, growth OD
[1] = locus YAL013W, strain DEP1, hits give low values
[2] = locus YJR075W, strain HOC1, hits give low values
[3] = locus YMR307W, strain GAS1, hits give low values
[4] = locus YNL322C, strain KRE1, hits give low values

Measured: normalized growth

CC(C)NC[C@@H](O)c1ccc(O)c(O)c1
active: [2] 1.12 [resistant] | [3] 1.1 [resistant]
inactive: [1] 0.974 | locus YAL040C, strain CLN3, hits give low values 1.03 | locus YCL061C, strain MRC1 (second series), hits give low values 0.996 | locus YDR150W, strain NUM1, hits give low values 1 | locus YDR363W, strain ESC2, hits give low values 1 | locus YER002W, strain NOP16, hits give low values 0.984 | locus YGR078C, strain PAC10, hits give low values 0.99 | locus YNL175C, strain NOP13, hits give low values 0.984 | locus YNL197C, strain WHI3, hits give low values 0.985 | locus YNL224C, strain SQS1, hits give low values 0.997 | [4] 1.01 | locus YOR083W, strain WHI5 (second series), hits give low values 1.04 | locus YPL241C, strain CIN2, hits give low values 0.998

CNC[C@@H](O)c1ccc(O)c(O)c1
inactive: [1] 0.993 | locus YAL021C, strain ccr4, hits give low values 1 | locus YAL026C, strain drs2, hits give low values 0.984 | locus YAL030W, strain snc1, hits give low values 1 | locus YBL061C, strain skt5, hits give low values 1 | locus YBR009C, strain hhf1, hits give low values 0.997 | locus YBR021W, strain FUR4, hits give low values 1.02 | locus YBR023C, strain chs3, hits give low values 1.01 | locus YBR171W, strain sec66, hits give low values 1 | locus YBR229C, strain ROT2, hits give low values 0.96 | locus YBR231C, strain swc5, hits give low values 0.991 | locus YBR279W, strain paf1, hits give low values 1 | locus YCL011C, strain gbp2, hits give low values 1.02 | locus YCL016C, strain dcc1, hits give low values 1.02 | locus YCL029C, strain bik1, hits give low values 0.984 | locus YCL061C, strain MRC1, hits give low values 1.01 | locus YCL069W, strain vba3, hits give low values 1.01 | locus YCR088W, strain abp1, hits give low values 1.01 | locus YDL005C, strain med2, hits give low values 0.997 | locus YDL035C, strain GPR1, hits give low values 0.981 | locus YDL040C, strain nat1, hits give low values 1 | locus YDL074C, strain BRE1, hits give low values 0.984 | locus YDL101C, strain DUN1, hits give low values 0.986 | locus YDL185W, strain tfp1, hits give low values 0.966 | locus YDL192W, strain arf1, hits give low values 0.979 | locus YDR001C, strain nth1, hits give low values 1.01 | locus YDR069C, strain doa4, hits give low values 0.989 | locus YDR101C, strain arx1, hits give low values 0.982 | locus YDR137W, strain rgp1, hits give low values 1.03 | locus YDR159W, strain sac3, hits give low values 1 | locus YDR162C, strain NBP2, hits give low values 0.977 | locus YDR195W, strain ref2 0.989 | locus YDR297W, strain sur2, hits give low values 0.995 | locus YDR318W, strain mcm21, hits give low values 0.983 | locus YDR334W, strain swr1, hits give low values 0.993 | locus YDR335W, strain msn5, hits give low values 1 | locus YDR388W, hits give low values 0.99 | locus YDR392W, strain spt3, hits give low values 0.93 | locus YDR502C, strain sam2, hits give low values 0.996 | locus YEL003W, strain gim4, hits give low values 1 | locus YEL037C, strain rad23, hits give low values 1 | locus YEL061C, strain CIN8 (second series), hits give low values 1.01 | locus YEL061C, strain CIN8, hits give low values 0.978 | locus YER015W, strain faa2, hits give low values 1.01 | locus YER016W, strain bim1, hits give low values 1.01 | locus YER110C, hits give low values 0.984 | locus YER111C, strain swi4, hits give low values 1.02 | locus YER155C, strain BEM2 (second series), hits give low values 0.988 | locus YER155C, strain BEM2, hits give low values 1 | locus YER167W, strain BCK2, hits give low values 1.01 | locus YFR010W, strain ubp6, hits give low values 0.993 | locus YGL078C, strain dbp3, hits give low values 0.993 | locus YGL086W, strain mad1, hits give low values 0.977 | locus YGL167C, strain pmr1, hits give low values 1 | locus YGL173C, strain kem1, hits give low values 1 | locus YGL227W, strain vid30, hits give low values 1 | locus YGL240W, strain doc1, hits give low values 0.989 | locus YGL248W, strain PDE1, hits give low values 1 | locus YGL253W, strain hxk2, hits give low values 1.01 | locus YGR135W, strain pre9, hits give low values 1.04 | locus YGR229C, strain SMI1, hits give low values 0.99 | locus YGR252W, strain gcn5, hits give low values 1.02 | locus YHR013C, strain ard1, hits give low values 1.04 | locus YHR027C, strain rpn1, hits give low values 1.01 | locus YHR030C, strain SLT2, hits give low values 0.999 and 1.05 | locus YHR079C, strain IRE1 (second series), hits give low values 0.951 | locus YHR079C, strain IRE1, hits give low values 1.04 | locus YHR094C, strain hxt1, hits give low values 0.977 | locus YHR129C, strain ARP1, hits give low values 0.999 | locus YHR142W, strain chs7, hits give low values 1.02 | locus YHR200W, strain rpn10, hits give low values 0.97 | locus YIL066C, strain RNR3, hits give low values 0.986 | locus YIL073C, strain SPO22, hits give low values 1.02 | locus YIL125W, strain kgd1, hits give low values 0.983 | locus YIR030C, strain dcg1, hits give low values 0.999 | locus YJL092W, strain hpr5, hits give low values 1.01 | locus YJL095W, strain BCK1 (second series), hits give low values 1.01 | locus YJL095W, strain BCK1, hits give low values 1.03 and 1.07 | locus YJL115W, strain asf1, hits give low values 0.996 | locus YJL129C, strain trk1, hits give low values 1 | locus YJL134W, strain LCB3, hits give low values 0.993 | locus YJL154C, strain vps35, hits give low values 1 | locus YJL164C, strain tpk1, hits give low values 0.995 | locus YJL166W, strain qcr8, hits give low values 1.01 | locus YJL168C, strain set2, hits give low values 0.987 | locus YJL187C, strain SWE1 (second series), hits give low values 0.981 | locus YJL187C, strain SWE1, hits give low values 1 | locus YJR043C, strain POL32, hits give low values 0.978 | locus YJR066W, strain TOR1, hits give low values 0.985 | [2] 0.994 | locus YKL009W, strain mrt4, hits give low values 0.986 | locus YKL068W, hits give low values 0.977 | locus YKL085W, strain MDH1 (second series), hits give low values 0.996 | locus YKL085W, strain MDH1, hits give low values 0.996 | locus YKL160W, strain elf1, hits give low values 1.03 | locus YKR001C, strain vps1, hits give low values 0.982 | locus YKR026C, strain gcn3, hits give low values 1 | locus YKR091W, strain srl3, hits give low values 1.01 | locus YLL001W, strain dnm1, hits give low values 1.01 | locus YLL026W, hits give low values 1 | locus YLL041C, strain sdh2, hits give low values 1 | locus YLR027C, strain aat2, hits give low values 1 | locus YLR039C, strain RIC1, hits give low values 1.03 | locus YLR058C, strain SHM2, hits give low values 0.984 | locus YLR102C, strain apc9, hits give low values 0.968 | locus YLR113W, strain HOG1, hits give low values 1.08 | locus YLR221C, strain rsa3, hits give low values 1.02 | locus YLR258W, strain gsy2, hits give low values 1.02 | locus YLR262C, strain YPT6 (second series), hits give low values 1 | locus YLR262C, strain YPT6, hits give low values 0.947 | locus YLR268W, strain sec22, hits give low values 0.972 | locus YLR320W, strain mms22, hits give low values 1.03 | locus YLR330W, strain CHS5, hits give low values 0.992 | locus YLR342W, strain FKS1 (second series), hits give low values 0.999 | locus YLR342W, strain FKS1, hits give low values 1.01 | locus YLR357W, strain rsc2, hits give low values 0.957 | locus YLR370C, strain arc18, hits give low values 1.01 | locus YLR371W, strain rom2, hits give low values 0.983 | locus YLR384C, strain iki3, hits give low values 0.999 | locus YLR418C, strain cdc73, hits give low values 0.996 | locus YML016C, strain PPZ1, hits give low values 0.994 | locus YML032C, strain rad52, hits give low values 0.997 | locus YML120C, strain ndi1, hits give low values 1.03 | locus YML124C, strain tub3, hits give low values 0.983 | locus YMR058W, strain fet3, hits give low values 1 | locus YMR078C, strain ctf18, hits give low values 0.99 | locus YMR125W, strain sto1, hits give low values 0.991 | locus YMR129W, hits give low values 1.01 | locus YMR205C, strain PFK2, hits give low values 1.04 | locus YMR223W, strain ubp8, hits give low values 1.02 | locus YMR231W, strain pep5, hits give low values 0.999 | locus YMR263W, strain SAP30, hits give low values 0.995 | [3] 1.05 | locus YNL067W, strain RPL9B, hits give low values 0.992 | locus YNL071W, strain lat1, hits give low values 1.02 | locus YNL153C, strain GIM3, hits give low values 0.993 | locus YNL183C, strain NPR1, hits give low values 0.99 | locus YNL209W, strain ssb2, hits give low values 1 | locus YNL233W, strain BNI4, hits give low values 0.999 | locus YNL248C, strain rpa49, hits give low values 1.02 | locus YNL250W, strain rad50, hits give low values 0.96 | locus YNL271C, strain bni1, hits give low values 0.988 | locus YNL298W, strain CLA4, hits give low values 0.979 | locus YNL307C, strain MCK1, hits give low values 0.905 | locus YNL322C, strain KRE1 (second series), hits give low values 1.02 | [4] 1 | locus YNR049C, strain mso1, hits give low values 1 | locus YNR052C, strain pop2, hits give low values 0.984 | locus YOL012C, strain htz1 0.8 | locus YOL147C, strain pex11, hits give low values 0.989 | locus YOR001W, strain rrp6, hits give low values 1.01 | locus YOR061W, strain CKA2, hits give low values 0.967 | locus YOR069W, strain VPS5, hits give low values 0.991 | locus YOR070C, strain gyp1, hits give low values 1 | locus YOR080W, strain dia2, hits give low values 0.997 | locus YOR083W, strain WHI5, hits give low values 1.03 | locus YOR106W, strain vam3, hits give low values 1.02 | locus YOR136W, strain idh2, hits give low values 0.965 | locus YOR144C, strain elg1, hits give low values 0.986 | locus YOR184W, strain ser1, hits give low values 0.982 | locus YOR231W, strain MKK1, hits give low values 1.07 | locus YOR265W, strain rbl2, hits give low values 1 | locus YOR270C, strain vph1, hits give low values 1.05 | locus YOR290C, strain snf2, hits give low values 0.955 | locus YOR316C, strain cot1, hits give low values 0.966 | locus YPL051W, strain arl3, hits give low values 0.998 | locus YPL055C, strain LGE1, hits give low values 1.02 | locus YPL078C, strain atp4, hits give low values 1.01 | locus YPL106C, strain sse1, hits give low values 0.984 | locus YPL240C, strain hsp82, hits give low values 1.01 | locus YPL256C, strain CLN2, hits give low values 1.03 | locus YPR119W, strain clb2, hits give low values 0.968 | locus YPR141C, strain kar3, hits give low values 0.975 | locus YPR163C, strain tif3, hits give low values 0.986 | locus YPR167C, strain met16, hits give low values 0.989 | strain wtn01, hits give low values 1

Source: PubChem BioAssay AID1159580 (chemical genetic matrix, 2015)
